Laboratory results from PubChem BioAssay (Tox21).
Results filed as inconclusive are left out. The source made the active and inactive calls. The call rests on the fitted dose curve; in most records, active means well fitted curve in the direction sought with a large enough effect in the repeat runs; inconclusive means weak or mixed curves; inactive means no such curve, though single readings can be large; an effect the other way counts as inactive or inconclusive.

What was measured:
[1] = qHTS RealTime-Glo MT Cell Viability Assay in HepG2 cells - 40 hour (AID 1224870); further: nearly all actives have a fitted effect of over 50% in size
In short: (§1)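 HepG2 cells mixed with RealTime-Glo MT reagents (NanoLuc plus cell-permeant prosubstrate) were seeded at 600 cells/well, incubated 5 h at 37 C/5% CO2, then pinned with compounds in DMSO; nonlytic luminescence tracked viability during 40 h treatment.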

[2] = A CellTox Green Cytotoxicity Assay to monitor cytotoxicity in HEK293 cells - 40 hour (AID 1224871); further: nearly all actives have a fitted effect of over 45% in size
In short: (§2)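 Read-out: fluorescence of a cell-impermeant cyanine dye staining DNA of dead cells, proportional to cytotoxicity. HEK293, 600 cells/well with reagent, compound (23 nL DMSO) added after 5 h; reads at 0, 8, 16, 24, 32, 40 h.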

[3] = qHTS RealTime-Glo MT Cell Viability Assay in HEK293 cells - 16 hour (AID 1224872); further: top concentration of the series differs between compounds; nearly all actives have a fitted effect of over 50% in size
In short: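 Luminescence generated by NanoLuc from substrate produced by living HEK293 cells served as the viability signal. Each value reflects the reading at its stated time point during continuous 40 h compound exposure at 37 C.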

[4] = qHTS RealTime-Glo MT Cell Viability Assay in HepG2 cells - 8 hour (AID 1224873); further: nearly all actives have a fitted effect of over 55% in size
In short: as §1

[5] = qHTS RealTime-Glo MT Cell Viability Assay in HEK293 cells - 40 hour (AID 1224874); details: RealTime-Glo luminescence; max response: hits give low values; further: nearly all actives have a fitted effect of over 50% in size
In short: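 Luminescence readout at each listed time point; HEK293, 600 cells/well, RealTime-Glo MT reagent added with cells; compounds pinned (23 nL in DMSO) after 5 h at 37 C; continuous culture at 37 C.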

[6] = A CellTox Green Cytotoxicity Assay to monitor cytotoxicity in HEK293 cells - 24 hour (AID 1224875); further: series mostly up to about 77 µM; nearly all actives have a fitted effect of over 45% in size
In short: as §2

[7] = A CellTox Green Cytotoxicity Assay to monitor cytotoxicity in HepG2 cells - 16 hour (AID 1224876); further: nearly all actives have a fitted effect of over 45% in size
In short: (§3)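 HepG2, 600 cells/well premixed w/ CellTox Green; 5 h settle, 37 C/5% CO2; pintool cpd add (DMSO); 37 C, 40 h; fluorescence read at 0, 8, 16, 24, 32, 40 h.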

[8] = qHTS RealTime-Glo MT Cell Viability Assay in HepG2 cells - 32 hour (AID 1224877); further: nearly all actives have a fitted effect of over 55% in size
In short: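 Tox21 10K library screened in qHTS format on HepG2 cells carrying RealTime-Glo reagents. Compounds were added after a 5 h preincubation, and the luminescent signal from continuous culture was measured repeatedly during 40 h treatment.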

[9] = A CellTox Green Cytotoxicity Assay to monitor cytotoxicity in HepG2 cells - 24 hour (AID 1224878); further: nearly all actives have a fitted effect of over 45% in size
In short: as §3

[10] = A CellTox Green Cytotoxicity Assay to monitor cytotoxicity in HepG2 cells - 40 hour (AID 1224879); further: nearly all actives have a fitted effect of over 40% in size
In short: as §3
On the % scale 0 is the no-effect control and ±100 the full control effect.

Brc1ccc(-c2ccccc2)cc1
inactive: outcome [1] | Potency [2] | Potency [3] | outcome [4] | max response [5] 1.08% | outcome [6] | outcome [7] | outcome [8] | outcome [9] | Potency [10]

COc1nccnc1NS(=O)(=O)c1ccc(N)cc1
inactive: outcome [1] | Potency [2] | Potency [3] | outcome [4] | max response [5] 2.98% | outcome [6] | outcome [7] | outcome [8] | Potency [10]

Cc1cc2cc3c(C)cc(=O)oc3c(C)c2o1
inactive: outcome [1] | Potency [2] | Potency [3] | outcome [4] | max response [5] -18.2% | outcome [6] | outcome [7] | outcome [8] | outcome [9] | Potency [10]

CCCCCCOC(=O)CC
inactive: outcome [1] | Potency [2] | Potency [3] | outcome [4] | max response [5] 2.45% | outcome [6] | outcome [7] | outcome [8] | Potency [10]

Nc1ccc2cc(S(=O)(=O)O)cc(O)c2c1
inactive: outcome [1] | Potency [2] | Potency [3] | outcome [4] | max response [5] 0.478% | outcome [6] | outcome [7] | outcome [8] | Potency [10]

COc1ccc(Br)c(C)c1
inactive: outcome [1] | Potency [2] | Potency [3] | outcome [4] | max response [5] 4.1% | outcome [6] | outcome [7] | outcome [8] | Potency [10]

C[Si](C)=O
inactive: activity change, negative = cytotoxic [1] -3.86% [at 6.97 µM] | cytotoxicity increase [2] 12.6% [at 6.97 µM] | activity change, negative = cytotoxicity [3] 2.27% [at 6.97 µM] | viability change, negative = cytotoxic [4] 1.52% [at 6.97 µM] | max response [5] 0.522% | activity change [6] 9.97% [at 6.97 µM] | cytotoxicity increase [7] -6.23% [at 6.97 µM] | activity change, negative = cytotoxic [8] 0.305% [at 6.97 µM] | cytotoxicity [9] -4.98% [at 6.97 µM] | cytotoxicity increase [10] -11.7% [at 6.97 µM]

C=Cc1ccccn1
inactive: outcome [1] | Potency [2] | Potency [3] | outcome [4] | max response [5] -0.127% | outcome [6] | outcome [7] | outcome [8] | Potency [10]

CC(C)(C)NC(N)=O
inactive: outcome [1] | Potency [2] | Potency [3] | outcome [4] | max response [5] 1.11% | outcome [7] | outcome [8] | outcome [9] | Potency [10]

c1ccc2nccnc2c1
inactive: outcome [1] | Potency [2] | Potency [3] | outcome [4] | max response [5] 5.36% | outcome [7] | outcome [8] | outcome [9] | Potency [10]

CC1=CCC(C(C)C)=CC1
inactive: outcome [1] | Potency [2] | Potency [3] | outcome [4] | max response [5] -3.87% | outcome [6] | outcome [7] | Potency [10]

O=C(O)C(=O)Cc1ccccc1
inactive: outcome [1] | Potency [2] | Potency [3] | outcome [4] | max response [5] 14.4% | outcome [6] | outcome [7] | Potency [10]

CC(C(=O)O)c1ccc2c(c1)CC(=O)c1ccccc1S2 (stereo not given)
inactive: outcome [1] | Potency [2] | Potency [3] | outcome [4] | max response [5] -2.02% | outcome [6] | outcome [7] | outcome [9] | Potency [10]

O=C(NCCc1c[nH]c2ccccc12)c1cccnc1
inactive: outcome [1] | Potency [2] | Potency [3] | outcome [4] | max response [5] -11.8% | outcome [7] | outcome [8] | outcome [9] | Potency [10]

CNS(=O)(=O)CCc1ccc2[nH]cc(C3CCN(C)CC3)c2c1
inactive: outcome [1] | Potency [2] | Potency [3] | outcome [4] | max response [5] -4.37% | outcome [6] | outcome [7] | outcome [9] | Potency [10]

Nc1ccc([N+](=O)[O-])c(N)c1
inactive: outcome [1] | Potency [2] | Potency [3] | outcome [4] | max response [5] -10.3% | outcome [7] | outcome [8] | outcome [9] | Potency [10]
